# Measured potencies and affinities stand elsewhere. Inconclusive results are not listed. Unmarked numbers belong to inactive results. No rule for the calls is given here.
# Assay: NIH:OVCAR-3 ovarian cancer cell cytotoxicity, dose response, PAX8 inhibitor project, plate reader, dry powder samples (AID 743044)
# Conditions: NIH:OVCAR-3 ovarian cancer cell viability; max activity: at 35 µM, stronger effect = lower value unless noted; series mostly up to 50 µM; activity change, negative = cytotoxicity: at the top concentration
SMILES,"activity change, negative = cytotoxicity [%]",max activity
O=C(/C=C/c1ccccc1)Nc1cccc(C(=O)O)c1,-31.6,
C[C@H]1CCCCO[C@H](CN(C)C(=O)C2CCCCC2)[C@@H](C)CN([C@@H](C)CO)C(=O)c2cc(NC(=O)Nc3ccc(F)cc3)ccc2O1,,-23.8%
Cc1ccc2cccc(NS(=O)(=O)c3ccccc3)c2n1,-121,
Cc1ccc(S(=O)(=O)Nc2ccc3c(c2)CC(=O)N([C@@H](C)CO)C[C@H](C)[C@@H](CN(C)C(=O)Nc2ccc(C(F)(F)F)cc2)O3)cc1,,"7.6% [at 2.1 µM, stronger effect = lower value]"
O=C(NCCc1ccccc1)c1ccc2c(c1)OCCCO2,-4.88,

# Assay: IOSE-T80 ovarian epithelial cell cytotoxicity, dose response, cytotoxicity control for PAX8 inhibitor project, plate reader, dry powder samples (AID 743045);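 also: 0% = neutral control median and -100% = positive control median; more negative values mean more cell killing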
# Conditions: IOSE-T80 ovarian epithelial cells; series mostly up to 35 µM; activity change, negative = cytotoxicity: at the top concentration
row,SMILES,"activity change, negative = cytotoxicity"
1,C[C@H](CO)N1C[C@H](C)[C@@H](CN(C)Cc2ccc(Cl)c(Cl)c2)Oc2ccc(NS(=O)(=O)c3ccccc3)cc2CC1=O,3.3%
2,COc1ccc(S(=O)(=O)N(C)C[C@H]2OCCCC[C@H](C)Oc3ccc(NS(=O)(=O)c4ccc(F)cc4)cc3C(=O)N([C@@H](C)CO)C[C@@H]2C)cc1,9.59%
3,CN(C)CCN(C(=O)/C=C/c1cccs1)c1nc2c(F)cc(F)cc2s1,11.1% [at 50 µM]
4,C[C@@H]1CCCCO[C@H](CN(C)C(=O)Cc2ccccc2)[C@@H](C)CN([C@@H](C)CO)C(=O)c2cc(NC(=O)Nc3ccc(C(F)(F)F)cc3)ccc2O1,26.8%
5,C[C@@H]1CN([C@H](C)CO)C(=O)c2cc(NC(=O)Nc3ccccc3)ccc2O[C@@H](C)CCCCO[C@@H]1CN(C)Cc1ccc(C(F)(F)F)cc1,12.1%
6,Cc1ccc(S(=O)(=O)Nc2ccc3c(c2)C(=O)N([C@@H](C)CO)C[C@@H](C)[C@H](CN(C)Cc2ccc(C(F)(F)F)cc2)OCCCC[C@H](C)O3)cc1,18%
7,C[C@@H]1CN([C@H](C)CO)C(=O)c2cc(NC(=O)Nc3ccc(C(F)(F)F)cc3)ccc2O[C@@H](C)CCCCO[C@@H]1CN(C)C(=O)c1ccccc1,6.96%
8,COc1cc(/C=C2\SC(=S)N(CCC(=O)N3CCCCC3)C2=O)cc(OC)c1OC,-81.6% [at 50 µM]
9,O=S(=O)(c1ccccc1F)N1CC[C@@H]2[C@H]1c1cc(-c3cccc(F)c3)ccc1N[C@@H]2CO,24.8%
10,Cc1noc(C)c1S(=O)(=O)Nc1ccc2c(c1)C(=O)N([C@H](C)CO)C[C@H](C)[C@@H](CN(C)C(=O)Nc1ccc(C(F)(F)F)cc1)OCCCC[C@H](C)O2,6.25%
11,Cc1ccc(S(=O)(=O)Nc2ccc3c(c2)nc(CCN2CCCC2)n3C)cc1,7.57% [at 50 µM]
12,Cc1ccc(S(=O)(=O)N(C)C[C@@H]2Oc3cc(C#Cc4ccncc4)ccc3S(=O)(=O)N([C@H](C)CO)C[C@@H]2C)cc1,-8.59%
13,O=C(/C=C/c1ccccc1)Nc1cccc(C(=O)O)c1,-22.2% [at 50 µM]
14,C[C@H]1CCCCO[C@H](CN(C)C(=O)C2CCCCC2)[C@@H](C)CN([C@@H](C)CO)C(=O)c2cc(NC(=O)Nc3ccc(F)cc3)ccc2O1,8.25%
15,C[C@H](CO)N1C[C@H](C)[C@@H](CN(C)C(=O)C2CCCCC2)OCCCC[C@H](C)Oc2ccc(NS(=O)(=O)c3ccc(Cl)cc3)cc2C1=O,17.6%
16,C[C@@H]1CN([C@H](C)CO)C(=O)c2cc(NC(=O)NC3CCCCC3)ccc2O[C@@H](C)CCCCO[C@H]1CN(C)Cc1ccc(C(F)(F)F)cc1,17.4%
17,COc1ccc(CN(C)C[C@H]2OCCCC[C@@H](C)Oc3ccc(NC(=O)Nc4ccc(F)cc4)cc3C(=O)N([C@@H](C)CO)C[C@@H]2C)cc1,-1.14%
18,Cc1ccc(S(=O)(=O)N(C)C[C@@H]2Oc3cc(C#Cc4ccncc4)ccc3S(=O)(=O)N([C@H](C)CO)C[C@H]2C)cc1,-10.1%
19,Cc1ccc(S(=O)(=O)Nc2ccc3c(c2)CC(=O)N([C@@H](C)CO)C[C@H](C)[C@@H](CN(C)C(=O)Nc2ccc(C(F)(F)F)cc2)O3)cc1,10.9%
20,CO[C@@H]1CN(C)C(=O)c2cc(NC(=O)c3ccc(-c4ccccc4)cc3)ccc2OC[C@H](C)NC[C@H]1C,-16.3% [at 30 µM]
21,Cc1ccccc1S(=O)(=O)N1CC[C@@H]2[C@H](CO)Nc3ccc(-c4cccc(F)c4)cc3[C@@H]21,-0.732%
22,COc1ccccc1C#Cc1ccc2c(c1)O[C@H](CN(C)Cc1cccnc1)[C@H](C)CN([C@@H](C)CO)S2(=O)=O,-2.27%
23,CC(C)CC#Cc1ccc2c(c1)O[C@H](CN(C)Cc1ccc(C(=O)O)cc1)[C@@H](C)CN([C@H](C)CO)S2(=O)=O,1.4%
24,Cc1cc(C)c2sc(NNC(=O)c3ccc(S(=O)(=O)N4CCc5ccccc5C4)cc3)nc2c1,-83% [at 50 µM]
25,C[C@@H]1CCCCO[C@H](CN(C)Cc2ccc(C(F)(F)F)cc2)[C@H](C)CN([C@@H](C)CO)C(=O)c2cc(NS(=O)(=O)c3ccc(F)cc3)ccc2O1,-11%
26,Cc1cc(NC(=O)CCCS(=O)(=O)c2nc(-c3cccs3)cc(C(F)(F)F)n2)no1,-95.1% [at 50 µM]

# Assay: A2780 ovarian cancer cell cytotoxicity, dose response, cytotoxicity control, plate reader, dry powder samples (AID 743046);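 also: 0% = neutral control wells and -100% = cytotoxic reference compound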
# Conditions: series mostly up to 35 µM; activity change, negative = cytotoxicity: at the top concentration
row,SMILES,"activity change, negative = cytotoxicity"
1,COc1cccc(S(=O)(=O)N2C[C@@H]3N[C@H](C2)C3c2ccc(/C=C/c3ccccc3)cc2)c1 (stereo not given in full),9.2%
2,O=C(Nc1ccc(F)cc1)N1CCCCN2[C@@H](CO)[C@@H](c3ccc(C#Cc4ccccc4)cc3)[C@@H]2C1,2.3% [at 16 µM]
3,C[C@H](CO)N1C[C@H](C)[C@@H](CN(C)Cc2ccc(Cl)c(Cl)c2)Oc2ccc(NS(=O)(=O)c3ccccc3)cc2CC1=O,12.5%
4,COc1ccc(S(=O)(=O)N(C)C[C@H]2OCCCC[C@H](C)Oc3ccc(NS(=O)(=O)c4ccc(F)cc4)cc3C(=O)N([C@@H](C)CO)C[C@@H]2C)cc1,-5.96%
5,CN(C)CCN(C(=O)/C=C/c1cccs1)c1nc2c(F)cc(F)cc2s1,-3.5% [at 50 µM]
6,CN1c2ccc(-c3ccccc3)cc2[C@H]2[C@H](CCN2C(=O)NC2CCCCC2)[C@@H]1CO,-34%
7,C[C@@H]1CN([C@H](C)CO)C(=O)c2cc(NC(=O)Nc3ccccc3)ccc2O[C@@H](C)CCCCO[C@@H]1CN(C)Cc1ccc(C(F)(F)F)cc1,28%
8,Cc1ccc(S(=O)(=O)Nc2ccc3c(c2)C(=O)N([C@@H](C)CO)C[C@@H](C)[C@H](CN(C)Cc2ccc(C(F)(F)F)cc2)OCCCC[C@H](C)O3)cc1,-20.7%
9,C[C@@H]1CN([C@H](C)CO)C(=O)c2cc(NC(=O)Nc3ccc(C(F)(F)F)cc3)ccc2O[C@@H](C)CCCCO[C@@H]1CN(C)C(=O)c1ccccc1,21.3% [at 16 µM]
10,O=C1/C(=C/c2ccccc2F)SC(=S)N1CC(=O)N1CCCCC1c1cccnc1 (stereo not given),24% [at 50 µM]
11,O=S(=O)(c1ccccc1F)N1CC[C@@H]2[C@H]1c1cc(-c3cccc(F)c3)ccc1N[C@@H]2CO,17.5%
12,Cc1noc(C)c1S(=O)(=O)Nc1ccc2c(c1)C(=O)N([C@H](C)CO)C[C@H](C)[C@@H](CN(C)C(=O)Nc1ccc(C(F)(F)F)cc1)OCCCC[C@H](C)O2,-33.8%
13,Cc1ccc(S(=O)(=O)Nc2ccc3c(c2)nc(CCN2CCCC2)n3C)cc1,37.9% [at 50 µM]
14,Cc1ccc(S(=O)(=O)N(C)C[C@@H]2Oc3cc(C#Cc4ccncc4)ccc3S(=O)(=O)N([C@H](C)CO)C[C@@H]2C)cc1,-6.02%
15,COc1ccc(S(=O)(=O)Nc2ccc3c(c2)C(=O)N([C@H](C)CO)C[C@H](C)[C@H](CN(C)Cc2ccc(C(F)(F)F)cc2)OCCCC[C@H](C)O3)cc1,-24.6%
16,Cc1ccc(-c2csc(NC3OC(=O)c4ccccc43)n2)cc1 (stereo not given),-24.4% [at 50 µM]
17,O=C(/C=C/c1ccccc1)Nc1cccc(C(=O)O)c1,-8.08% [at 50 µM]
18,C[C@H]1CCCCO[C@H](CN(C)C(=O)C2CCCCC2)[C@@H](C)CN([C@@H](C)CO)C(=O)c2cc(NC(=O)Nc3ccc(F)cc3)ccc2O1,-1.15%
19,C[C@H](CO)N1C[C@H](C)[C@@H](CN(C)C(=O)C2CCCCC2)OCCCC[C@H](C)Oc2ccc(NS(=O)(=O)c3ccc(Cl)cc3)cc2C1=O,3.02%
20,Cc1ccc(S(=O)(=O)N(C)C[C@@H]2Oc3cc(C#Cc4ccncc4)ccc3S(=O)(=O)N([C@H](C)CO)C[C@H]2C)cc1,-20.4%
21,Cc1ccc(S(=O)(=O)Nc2ccc3c(c2)CC(=O)N([C@@H](C)CO)C[C@H](C)[C@@H](CN(C)C(=O)Nc2ccc(C(F)(F)F)cc2)O3)cc1,-4.86%
22,COc1ccccc1C#Cc1ccc2c(c1)O[C@H](CN(C)Cc1cccnc1)[C@H](C)CN([C@@H](C)CO)S2(=O)=O,-16.6%
23,CC(C)CC#Cc1ccc2c(c1)O[C@H](CN(C)Cc1ccc(C(=O)O)cc1)[C@@H](C)CN([C@H](C)CO)S2(=O)=O,7.97%
24,O=C(NCCc1ccccc1)c1ccc2c(c1)OCCCO2,-64.7% [at 50 µM]
